Laboratory results reported in article PMC8384837, “Expanding the binding specificity for RNA recognition by a PUF domain”.

Each sequence was assayed against PUM1 PUF domain R3-CFG (Homo sapiens, UniProt Q14671 828-1176, R936F;Q939G) (assay: yeast three-hybrid, YBZ-1, SC-Leu-His + 0.5 mM 3-AT, 4 days). Conditions: tags: N-Gal4 AD-HA kept; label: inside an RPR1-promoter hybrid RNA with tandem MS2 sites; ssRNA.
Procedure, shortened: (§1)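 The interaction score is the logarithmic change in variant frequency from input to selection. It uses log2, with a pseudocount of 1 for absent variants, and frequencies came from PCR-amplified, Illumina-sequenced repeat regions. The libraries were Pumilio-1 PUF domains randomized at the three base-contacting residues per repeat, co-expressed with matching RNA elements in strain YBZ-1 (LexA–MS2 coat fusion, HIS3 reporter). Plating lasted four days on SC-Leu (input) or SC-Leu-His + 0.5 mM 3-AT (selection).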
In the case of “GGCUAGAACUAGUGGAUCCCCCGGCGCCCGGCGGCUCGAGCCCGGGUAAGUGUAAUUAGUCUGCAUGCCGCCGGGCGCCAUGCCUGCAGGUCGACUCUAGAAAACAUG”, the binding signal is reported as 2.06 log2 enrichment (interaction score).
“GGCUAGAACUAGUGGAUCCCCCGGCGCCCGGCGGCUCGAGCCCGGGUAAGUGUAAAUAGUCUGCAUGCCGCCGGGCGCCAUGCCUGCAGGUCGACUCUAGAAAACAUG” was tested, and the binding signal was 3.86 log2 enrichment (interaction score).
In the case of “GGCUAGAACUAGUGGAUCCCCCGGCGCCCGGCGGCUCGAGCCCGGGUAAGUGUAAGUAGUCUGCAUGCCGCCGGGCGCCAUGCCUGCAGGUCGACUCUAGAAAACAUG”, the binding signal is reported as 1.61 log2 enrichment (interaction score).

The sequences below were run against PUM1 PUF domain R5-SGR (Homo sapiens, UniProt Q14671 828-1176, C1007S;R1008G;Q1011R) in the same assay as above. Conditions: tags: N-Gal4 AD-HA kept; label: inside an RPR1-promoter hybrid RNA with tandem MS2 sites; ssRNA.
Procedure, shortened: as §1
“GGCUAGAACUAGUGGAUCCCCCGGCGCCCGGCGGCUCGAGCCCGGGUAAGUGUCAAUAGUCUGCAUGCCGCCGGGCGCCAUGCCUGCAGGUCGACUCUAGAAAACAUG” was tested, and the binding signal was 6.98 log2 enrichment (interaction score).
In the case of “GGCUAGAACUAGUGGAUCCCCCGGCGCCCGGCGGCUCGAGCCCGGGUAAGUGUUAAUAGUCUGCAUGCCGCCGGGCGCCAUGCCUGCAGGUCGACUCUAGAAAACAUG”, the binding signal is reported as 0.78 log2 enrichment (interaction score).
In the case of “GGCUAGAACUAGUGGAUCCCCCGGCGCCCGGCGGCUCGAGCCCGGGUAAGUGUAAAUAGUCUGCAUGCCGCCGGGCGCCAUGCCUGCAGGUCGACUCUAGAAAACAUG”, the binding signal is reported as 1.55 log2 enrichment (interaction score).

What follows are sequences tested against PUM1 PUF domain R5-FRS (Homo sapiens, UniProt Q14671 828-1176, C1007F;Q1011S) in the same assay as above. Conditions: tags: N-Gal4 AD-HA kept; label: inside an RPR1-promoter hybrid RNA with tandem MS2 sites; ssRNA.
Procedure, shortened: as §1
For “GGCUAGAACUAGUGGAUCCCCCGGCGCCCGGCGGCUCGAGCCCGGGUAAGUGUCAAUAGUCUGCAUGCCGCCGGGCGCCAUGCCUGCAGGUCGACUCUAGAAAACAUG”, the binding signal was 2.38 log2 enrichment (interaction score).
For “GGCUAGAACUAGUGGAUCCCCCGGCGCCCGGCGGCUCGAGCCCGGGUAAGUGUUAAUAGUCUGCAUGCCGCCGGGCGCCAUGCCUGCAGGUCGACUCUAGAAAACAUG”, the binding signal was 3.13 log2 enrichment (interaction score).
For “GGCUAGAACUAGUGGAUCCCCCGGCGCCCGGCGGCUCGAGCCCGGGUAAGUGUAAAUAGUCUGCAUGCCGCCGGGCGCCAUGCCUGCAGGUCGACUCUAGAAAACAUG”, the binding signal was 0.74 log2 enrichment (interaction score).

The sequences below were run against PUM1 PUF domain R8-SFK (Homo sapiens, UniProt Q14671 828-1176, N1122S;Y1123F;Q1126K) in the same assay as above. Conditions: tags: N-Gal4 AD-HA kept; label: inside an RPR1-promoter hybrid RNA with tandem MS2 sites; ssRNA.
Procedure, shortened: as §1
In the case of “GGCUAGAACUAGUGGAUCCCCCGGCGCCCGGCGGCUCGAGCCCGGGUAAGCGUAAAUAGUCUGCAUGCCGCCGGGCGCCAUGCCUGCAGGUCGACUCUAGAAAACAUG”, the binding signal is reported as 5.53 log2 enrichment (interaction score).
With “GGCUAGAACUAGUGGAUCCCCCGGCGCCCGGCGGCUCGAGCCCGGGUAAGGGUAAAUAGUCUGCAUGCCGCCGGGCGCCAUGCCUGCAGGUCGACUCUAGAAAACAUG” the binding signal was 2.09 log2 enrichment (interaction score).
For “GGCUAGAACUAGUGGAUCCCCCGGCGCCCGGCGGCUCGAGCCCGGGUAAGUGUAAAUAGUCUGCAUGCCGCCGGGCGCCAUGCCUGCAGGUCGACUCUAGAAAACAUG”, the binding signal was 5.06 log2 enrichment (interaction score).
